# Source: PubChem (ICCB-Longwood Screening Facility, Harvard Medical School)
# AID504770: growth inhibitors of E. coli YBA685 in a screen for V. cholerae RctB (chromosome II replication) inhibitors; E. coli YBA685 rctB-dependent plasmid, OD600 growth, 3 h; stronger effect = lower value; AID 504770; 130,000 tested, 0.27% active; z-score (no concentration beside the values); in the data active = z-score below about -2, passing the limit was not always enough
# Polio RdRp inh: poliovirus RNA polymerase inhibition; poliovirus polymerase elongation, fluorescence polarization; stronger effect = lower value; % elongation, % (compound at 16.7 µg/mL); 150,000 tested, 0.66% active; in the data active = % elongation below about 90%
# Mtb MenB inh: blocks the Mycobacterium tuberculosis MenB enzyme; P9WNP5; MenB enzyme assay, absorbance read-out; inhibition, % (test concentration not listed); 100,000 tested, 0.43% active; in the data active = inhibition above about 21%, passing the limit was not always enough
# Mtb MbtI inh: inhibitors of Mycobacterium tuberculosis siderophore enzyme MbtI. P9WFX0. purified MbtI enzyme, fluorescence intensity read-out. inhibition, % (no concentration beside the values). 100,000 tested, 0.89% active. AID 493033; in the data active = inhibition mostly above about 56%, no sharp cut-off; inactive = mostly below about 77%
# Target sequence (P9WFX0 whole entry, looked up): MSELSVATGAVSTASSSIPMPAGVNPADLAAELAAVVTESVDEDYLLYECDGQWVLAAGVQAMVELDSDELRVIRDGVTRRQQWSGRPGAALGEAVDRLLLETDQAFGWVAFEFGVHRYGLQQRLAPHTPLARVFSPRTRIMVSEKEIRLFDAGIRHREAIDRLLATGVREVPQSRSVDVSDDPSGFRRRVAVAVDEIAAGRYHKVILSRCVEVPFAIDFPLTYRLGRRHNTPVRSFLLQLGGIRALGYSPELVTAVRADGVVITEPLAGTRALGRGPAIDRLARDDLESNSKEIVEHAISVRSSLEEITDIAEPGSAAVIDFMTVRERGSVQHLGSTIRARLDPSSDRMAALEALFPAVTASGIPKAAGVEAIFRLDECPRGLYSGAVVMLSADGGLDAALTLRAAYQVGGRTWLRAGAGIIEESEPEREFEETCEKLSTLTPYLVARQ
# Starred values were filed as active, the others as inactive; / = no result shown. An excerpt weighted towards active compounds, which were near 1.4% of everything screened.
SMILES,AID504770,Polio RdRp inh,Mtb MenB inh,Mtb MbtI inh
CCCNC(=O)NCC1CCN(Cc2ccccc2)CC1,0.05,102,-39,6
c1ccc2nc(Sc3ncn[nH]3)c(Sc3ncn[nH]3)nc2c1,0.35,85*,-16,/
CCN(CC)c1ncc2c(=S)[nH]c(=S)[nH]c2n1,-0.1,100,-9,-6
CCOC(=O)c1c(NC(=O)C(C)Oc2ccc(Cl)c(C)c2)sc2c1CCCC2 (centres undefined),/,104,/,/
Cc1cc(C)n2nc(SCC(=O)N(c3ccccc3)c3ccccc3)nc2n1,0.65,/,/,/
Cc1cc(C(=O)C(C)OC(=O)c2cccc(-n3cnnn3)c2)c(C)n1-c1ccccc1 (centres undefined),0.15,100,-9,-4
COc1ccc(CCNC(=S)N2CCCC(C(F)(F)F)C2)cc1 (centres undefined),-0.5,80*,-8,84*
Cc1nnc(SC2CCOC2=O)n1C1CCCCC1 (centres undefined),0.1,99,-5,15
Cc1cc(C)c2c(N)c(C3=NC(C)(C)Cc4ccccc43)sc2n1,-0.65,107,-12,/
O=C1c2ccccc2C(=O)N1CCSC1=NN2CCS(=O)(=O)N=C2S1,1.7,84*,1,29
COc1cc(Cl)c(C)cc1NC(=O)NCc1noc2ccccc12,-0.05,102,-14,10
O=C(O)c1ccc(NC2OC(CO)C(O)C2O)cc1 (centres undefined),1.2,90*,-15,/
NC(=O)N/N=C/c1ccc([N+](=O)[O-])o1,-3.5*,101,-1,10
Cc1ccc(Cl)cc1NC(=O)c1oc2c(c1C)-c1[nH]ncc1CC2,/,78*,/,/
CCOc1ccccc1NC(=O)c1ccc(C(=O)Nc2ccccc2OCC)cc1,/,108,/,/
Cc1cc(C)c(C#N)c(Cl)n1,0.15,101,-32,-2
Cc1nc2ccccc2c2oc(C(=O)NCCN3CCCCCC3)cc12,-0.3,/,/,/
CCCc1cc2ccccc2o1,2.1,100,32*,1
O=c1[nH]nc(-c2cccs2)cc1Cc1ccsc1,0,104,-14,7
Brc1ccc(-c2csc(NN=C3CCCC3)n2)cc1,-0.3,101,-36,80*
O=c1[nH][nH]c(=S)n1Cc1ccccc1,-1.2,103,-10,35
Cc1ccc2c(c1)N(CC(=O)N1CCOCC1)C(=O)c1cccnc1O2,0.3,99,5,-2
Cc1ccc(C)c(-n2c(SCc3ccc(C#N)cc3)nnc2-c2cc3sccc3n2C)c1,-1.1,101,-17,-11
CSc1ccccc1N1C(=O)C=CC1=O,-2.5*,102,-5,101*
COc1ccc(OC)c(CNC(=O)c2cc3c(-c4ccc(OC)c(OC)c4)nn(C)c3s2)c1,/,107,/,/
SMILES,AID504770,Polio RdRp inh,Mtb MenB inh,Mtb MbtI inh
O=C(OCc1cc(=O)oc2cc(O)ccc12)c1cc(Br)ccc1O,-0.55,103,2,-97
O=C(C(c1ccccc1)N1Cc2ccccc2C1=O)N1CCN(c2ccccc2F)CC1 (centres undefined),0.15,100,3,-25
CN1C(=O)Cc2cc(S(=O)(=O)CCC(=O)Nc3ccccc3)ccc21,/,-22*,/,/
CCOc1ccc(-c2cccc(NS(C)(=O)=O)c2)nn1,0.2,102,-14,-19
O=C(NCc1ccco1)C1CCC(C(=O)NCc2ccco2)CC1 (centres undefined),0.05,101,-14,0
Fc1cccc(Nc2nc(Cl)nc(Cl)n2)c1,-0.55,98,48*,2
N#CC1=C(SCC(=O)N2CCOCC2)NC(=O)CC1c1ccccc1F (centres undefined),-0.1,/,/,/
CCc1c(C)sc(NC(=O)C2CC3CCC2C3)c1C(=O)OC (centres undefined),0.85,88*,-8,/
COc1cccc(C2N(Cc3ccccc3)C(=O)C2(F)F)c1OC (centres undefined),1.8,89*,/,0
Cc1ccc(N(O)S(=O)(=O)c2ccc(C)cc2)cc1,-0.95,107,18,65*
O=C(Nc1ccc2[nH]c(=O)[nH]c2c1)NC1CCCCC1,0.1,90*,21,3
O=C(CSc1nncc(=O)[nH]1)Nc1cccc(Cl)c1,-0.15,101,-51,73*
Cn1ccnc1P(=O)(O)c1ccccc1,0.65,88*,-2,6
Cc1nc2c3ccccc3nc(NNC(=O)CCC(=O)N3CCN(c4cccc(Cl)c4)CC3)n2n1,/,135,/,/
O=C(CSc1nnnn1-c1ccccc1)c1ccc2c(c1)OCO2,1.2,/,/,6
CC(C)CCN1CCC(CNS(=O)(=O)c2csc(C(N)=O)c2)CC1,-0.9,99,-6,-12
O=C(NCc1ccccc1)c1ccc(N2CCCC2=O)cc1,1.2,/,/,/
O=C1Cc2ccccc2C(=O)N1c1cccc(Cl)c1,-1.2,78*,-35,0
N#Cc1c(-c2ccc3c(c2)OCO3)cc(-c2ccc(F)cc2)nc1N,-1.1,101,-12,75
S=c1[nH]ncn1/N=C/c1ccccc1,0.65,100,8,86*
CC(C)c1cc(N)on1,-2.2*,99,-12,-16
COc1cccc(N2C(=O)CC(n3nc(Nc4cccc(C)c4)sc3=S)C2=O)c1 (centres undefined),1.2,101,0,99*
Oc1cccc(-c2nc(-c3ccccc3)c3ccccn23)c1,1.2,89*,/,5
COc1cc(C=C(C#N)C#N)cc2c1OCO2,-1.4,98,-154,-61
COC(=O)c1c(NC(=O)C2CCCC2)sc2c1CCCC2,2.5,82*,-16,/
SMILES,AID504770,Polio RdRp inh,Mtb MenB inh,Mtb MbtI inh
O=C(N1CCOCC1)N1CCN(c2ccccc2)CC1,-0.2,99,36*,2
O=C(NCc1ccc2c(c1)OCO2)c1cccs1,0.65,/,/,/
O=C(COc1ccc(Cl)cc1)OCc1ccc(Br)cc1,0.9,99,/,-9
Cc1nnc2c(Nc3ccccc3I)nc3nonc3n12,-2.8*,107,-21,-16
COC(=O)C1C(=O)NC(S)=C(C#N)C1c1ccccc1Cl (centres undefined),-0.25,106,-12,87*
O=C(c1ccc(Cl)cc1)N1CCC(c2nc(-c3ccc(F)cc3)no2)CC1,1.4,103,1,5
CCCNC(=O)c1nc(-c2ccc(Cl)cc2)n2c1CCCCC2,1.8,105,-28,-7
CCN1C(=O)/C(=C\c2ccc(-c3ccc(Cl)c(C(=O)O)c3)o2)SC1=S,-1.1,75,-159,67*
CC(C)NS(=O)(=O)c1ccc2nc(NC(=O)c3cccnc3)sc2c1,-0.55,100,-8,1
Cc1ccc(-c2csc(-c3nnn(-c4cccc(Cl)c4)c3N)n2)cc1,2.4,100,16,20
COc1ccc(C)cc1NC(=O)CN(C)Cc1nc2ccccc2c(=O)[nH]1,-0.15,89*,-38,10
COc1ccc(OC/C(N)=N/O)cc1,1.9,/,/,/
NC(=O)C1CCN(CC(O)COc2ccc(Br)cc2)CC1 (centres undefined),-1.1,/,/,/
COc1cccc(C2CCN(C(=O)c3cccc4ccccc34)CC2)c1,-0.85,111,-23,-12
CCNc1ncnc2c1nnn2CC,1.9,99,-47,86*
